The list is not random: actives were taken first. Their share in the collection is about 3.4%.
FBW7 activator = activators of human E3 ligase FBW7; AlphaScreen FBW7–phospho-cyclin E peptide binding, activator screen; Q969H0; AID 1259310; normalized activity (activation), % at 26.1 µM; actives 0.13% (n = 650,000); in the data active means normalized activity above about 1.9%;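 further: purified mutant Fbw7 with reduced substrate affinity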
TEAD-YAP block = TEAD-YAP interaction inhibition; inhibition, % at 9.12 µM; HEK-TIYL cells, TEAD-Gal4/YAP UAS-luciferase luminescence; actives 1.4% (n = 640,000); AID 1259422; in the data active means inhibition above about 32%;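 further: 0% = median of test compound wells and 100% = reference inhibitor wells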
GPR151 ag = activates the human receptor GPR151; Q8TDV0; PathHunter beta-arrestin GPR151 cells, luminescence; activation, % at 11.2 µM; actives 1% (n = 650,000); AID 1508602; in the data active means activation above about 4.9%;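 further: 0% = median of compound wells and 100% = cells with positive control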
Target sequence (Q8TDV0 whole entry, looked up): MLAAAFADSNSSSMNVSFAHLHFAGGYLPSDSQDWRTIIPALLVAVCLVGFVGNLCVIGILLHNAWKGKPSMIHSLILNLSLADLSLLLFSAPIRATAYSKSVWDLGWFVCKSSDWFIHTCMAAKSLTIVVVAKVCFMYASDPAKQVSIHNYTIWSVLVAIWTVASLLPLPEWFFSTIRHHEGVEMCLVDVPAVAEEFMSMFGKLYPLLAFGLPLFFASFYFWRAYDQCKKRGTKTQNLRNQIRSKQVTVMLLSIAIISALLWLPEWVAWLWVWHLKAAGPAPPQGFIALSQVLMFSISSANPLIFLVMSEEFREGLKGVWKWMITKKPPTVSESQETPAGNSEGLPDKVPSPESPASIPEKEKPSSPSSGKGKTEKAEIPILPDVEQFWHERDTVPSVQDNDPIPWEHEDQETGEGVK
MITF primary = inhibitors of human MITF; O75030; actives 0.91% (n = 650,000); AID 1259374; AlphaScreen MITF homodimerization, bead proximity signal; inhibition, % at 2.6 µM; in the data active means inhibition above about 50%;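 further: 0% = vehicle wells with protein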
GPR151 conf act = confirmation of human GPR151 activators | 6,700 tested, under 10 active | activation, % at 11.2 µM | GPR151 PathHunter beta-arrestin cells, luminescence, 90 min; % of EA-reagent control over plate median | shares compounds with GPR151 ag | AID 1508609;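 active means mean percent activation across replicates above the confirmation screen cutoff of 4.91%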
GPR119 counter = activates human GPR119 in a GPR151 counter-screen. shares compounds with GPR151 ag. GPR119 PathHunter beta-arrestin cells, luminescence, 90 min; 0 = compound-well median, 100 = enzyme-acceptor control. activation, % at 11.2 µM. actives 0.3% (n = 6,700). AID 1508611;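 active means mean percent activation in the counterscreen above 29.09%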;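 further: counterscreen on off-target GPR119 to flag nonselective hits from the GPR151 activator screen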
* marks the source's active call; other numbers are inactive results; nt = no result given.

SMILES	FBW7 activator	TEAD-YAP block	GPR151 ag	MITF primary	GPR151 conf act	GPR119 counter
Cn1cnnc1Sc1ccc([N+](=O)[O-])c2cnccc12	0	2	0	-4	nt	nt
CCCOC(=O)CN1C(=O)c2ccc(Br)cc2C1=O	0	-3	8.7*	-1	0	14
O=C(CSc1ncccc1C(=O)NCc1ccc(Cl)c(Cl)c1)NCc1ccccc1	0	5	-2	14	nt	nt
COc1ccc(C2=N/C(=C/c3cccc(OC)c3OC)C(=O)O2)cc1Br	0	-2	5.0*	8	-1	1
O=c1cc(-c2cc(O)c(O)c([C@@H]3O[C@H](CO)[C@@H](O)[C@H](O)[C@H]3O)c2)oc2cc(O[C@@H]3O[C@H](CO)[C@@H](O)[C@H](O)[C@H]3O)cc(O)c12	0	16	0	-16	nt	nt
COc1ccc(C(=O)NC(=S)N2CCOCC2)cc1Br	1	-1	-2	8	nt	nt
NC(=O)c1c(NC(=O)c2cccc3ccccc23)sc2c1CCC2	0	4	-1	17	nt	nt
COc1ccc(S(=O)(=O)Oc2ccc(C=O)cc2Br)cc1	0	7	0	-2	nt	nt
COc1ccccc1CN1C[C@@H]2C[C@@H](c3cccc(SC)c3)N3CCC[C@@]23C1=O	0	-6	6.5*	8	-1	-21
COCCCn1c(=O)[nH]c2ncc(-c3cc(OC)c(OC)c(OC)c3)nc21	-1	-10	6.0*	9	0	9
COc1ccccc1N1CCN(C(=O)CN(c2cc(C)cc(C)c2)S(C)(=O)=O)CC1	0	6	6.4*	15	0	0
CCCNC(=O)c1cccc(-c2ccc(N3CCN(C)CC3)cc2)n1	0	-16	1	-3	nt	nt
CCNc1nc(NCC)n2c(SCC(=O)OCC)nnc2n1	0	11	26*	-1	2	11
COc1ccc(/C=C/C(=O)Nc2nc3c(s2)C(=O)CC(C)(C)C3)cc1	0	0	5.4*	6	0	1
O=S(=O)(NN=C1CCCCCC1)c1ccccc1	0	11	15*	3	-1	-6
Cc1cccc(C(=O)Nc2ccc(C)cc2[N+](=O)[O-])c1	0	-11	1	8	nt	nt
COc1cc(C(=O)Nc2cc(C(=O)N3CCN(c4ccccc4)CC3)ccc2N2CC3CC(C2)c2cccc(=O)n2C3)cc(OC)c1OC (stereo not given)	0	6	5.5*	12	-1	3
O=C(O)/C=C/c1cn(-c2ccccc2)nc1-c1cccc([N+](=O)[O-])c1	0	13	5.3*	15	-1	-12
CCC(=O)OCCN1C(=O)c2cccc3c(N4CCOCC4)ccc(c23)C1=O	0	-3	-1	-12	nt	nt
CC(C)CNC(=O)C1=CC(c2ccc(F)cc2)=NS(=O)(=O)N1C	0	-8	7.5*	2	0	-8
NC(CC(=O)O)c1ccc(F)cc1 (stereo not given)	0	-1	-1	-3	nt	nt
CCN(CC)S(=O)(=O)c1cccc(C(=O)Nc2cccc(NC(=O)c3cccc(S(=O)(=O)N(CC)CC)c3)n2)c1	0	12	0	2	nt	nt
O=Cc1cc(C(=O)O)cc2c1OCOC2	0	-4	11*	-7	-1	-6
Cc1ccccc1CN1CCC(CN)CC1	0	11	0	-4	nt	nt
CCn1c(SCC(=O)Nc2ccc(C(=O)OC)cc2)nc2cccnc21	0	4	5.5*	12	0	-6
SMILES	FBW7 activator	TEAD-YAP block	GPR151 ag	MITF primary	GPR151 conf act	GPR119 counter
CCOC(=O)c1c(N2C(=O)CCC2=O)sc2c1CCC(C)C2 (stereo not given)	0	4	1	10	nt	nt
CC1(CC(=O)N/N=C/c2cccc(Br)c2)OCCO1	0	-10	-1	2	nt	nt
COc1ccccc1NC(=O)c1ccc(NC(=O)COC(=O)c2ccc(O)cc2)cc1	0	13	5.4*	0	-2	-15
COc1ccc(OC)c(CNCCN2CCOCC2)c1	0	13	1	3	nt	nt
Cc1ccc(C2C=C(c3ccc(Br)cc3)Nc3nc4ccccc4n32)cc1 (stereo not given)	0	-65	5.9*	4	-1	-1
CCOC(=O)c1cnn(-c2nc3ccccc3s2)c1N	0	13	-1	-6	nt	nt

Assay outcomes: PubChem, The Scripps Research Institute Molecular Screening Center
